Screening data (PubChem)
Rows were chosen to be rich in hits. Some 5.7% of all compounds tested hit in one or more screens of this group.
GRIN3A LBD mod – binders of NR3A ligand-binding domain, primary screen, biophysical, differential scanning fluorimetry, uHTS. AID 1259313, 2017. Tm shift relative to glycine control, % at 25 µM. 340,000 tested, 2.5% active. Glutamate receptor ionotropic, NMDA 3A (GRIN3A) ligand-binding domain. NR3A LBD differential scanning fluorimetry, Tm shift; 0% = protein alone, 100% = glycine-bound protein;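 active = melting temperature shift of at least 10% of the positive control shift, at one fixed dose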
rCAG RNA binder – binders of r(CAG) RNA repeats, primary screen, biochemical, fluorescence; r(CAG) RNA repeat, TO-PRO-1 dye displacement fluorescence; 370,000 tested, 1.3% active; inhibition, % at 3 µM; AID 651821, 2012;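 active = inhibition above the plate cutoff, the mean of all test compounds on that plate plus 3 SD, cut at about 35% in these data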;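 also: 0% = DMSO alone and 100% = 100 µM mitoxantrone as full dye displacement; higher means more dye released from RNA so lower well fluorescence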
Myeloid diff MLP – induction of myeloid progenitor differentiation, primary screen, cell-based, flow cytometry, MLPCN library; ER-HoxA9 myeloid progenitors, lysozyme-GFP differentiation; calls only at 10 µM; 360,000 tested, 1% active; AID 624256, 2012;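 active = normalized GFP-positive differentiation at or above the plate's own cutoff, the solvent-only control mean plus 3 SD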;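 also: cells exposed to compound for four days before flow analysis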
MPTP inh – mitochondrial permeability transition pore inhibitors, primary screen, biochemical, isolated mouse mitochondria, absorbance | 360,000 tested, 1.4% active | Ca2+ swelling absorbance, 30 min | inhibition, % at 10 µM;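 active = inhibition of 50% or more, scaled per plate between neutral and stimulator controls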;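 also: 0% = DMSO wells given calcium and 100% = 1 mM EGTA wells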
FAS-TE inh – FAS thioesterase domain inhibitors, primary screen, biochemical, fluorescence intensity, uHTS | recombinant FAS-TE, OMFH fluorogenic substrate, fluorescence endpoint | inhibition, % at 15 µM | 360,000 tested, 0.67% active;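 active = compounds whose normalised, plate-corrected inhibition of enzyme fluorescence in the single-dose primary screen is 50% or more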;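 also: 0% = DMSO with enzyme and 100% = substrate without enzyme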
Myeloid diff CP1 – inducers of myeloid progenitor differentiation, confirmation, cell-based, GFP/Mac1 flow cytometry, cherry pick 01; shares compounds with Myeloid diff MLP; ER-HoxA9 myeloid progenitors, GFP/Mac1 double-positive flow; calls only; 2,300 tested, 2% active; AID 651706, 2012;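 active = share of green or green-and-red cells above 9 and 9% in run 1 or 4 and 3% in run 2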
GFP autofluor – counter-screen for myeloid differentiation promoters: compound fluorescence | fluorescence response, % (concentration not given with the values) | shares compounds with Myeloid diff MLP | ER-HoxA9 myeloid progenitors, no estrogen, GFP autofluorescence flow cytometry; vehicle wells 0%, positive control 100% | 2,300 tested, 7.4% active;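 active = over 5% cells positive for green fluorescent reporter, or over 2% positive for both it and APC stain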;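 also: range taken on the double positive population between DMSO and positive control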
* marks the source's active call; other numbers are inactive results; i = inactive; ? = inconclusive; . = no result shown; + = active, no number.

SMILES	GRIN3A LBD mod	rCAG RNA binder	Myeloid diff MLP	MPTP inh	FAS-TE inh	Myeloid diff CP1	GFP autofluor
Cc1[nH]n(-c2ccccc2)c(=O)c1Sc1ccc(Cl)cc1	-1.6	4.2	i	6.6	-0.4	.	.
COc1ccc(NC(=O)C2CCC(=O)N2)cc1 (centres undefined)	-0.5	-1.8	i	-0.1	-4.7	i	0.0
Cc1nc(SCC(=O)N(C)C2(C#N)CCCCC2)c2ccccc2n1	-1.5	1.8	i	-0.8	-18.2	i	3.9
CC(=O)Nc1ccc(NC(=O)CSc2nnc(-c3ccco3)o2)cc1	-1.8	1.3	i	-0.1	-2.3	.	.
Cc1nn(-c2ccccc2)c2sc(C(=O)N3CCN(C(c4ccccc4)c4ccc(Cl)cc4)CC3)cc12 (centres undefined)	.	9.8	.	.	.	.	.
COc1ccc(NC(=O)CN2C(=O)/C(=C3\SC(=S)N(CCC(=O)O)C3=O)c3ccccc32)cc1	-0.6	.	i	1.9	-0.9	.	.
CN1C(=S)N(c2cccnc2)C(=O)/C1=C\c1ccc(N(C)C)cc1	-1.4	-1.1	+	7.4	-30.8	i	3.4
CCC(COC)NCc1cn(-c2ccc(OC)cc2)nc1-c1cccc(F)c1 (centres undefined)	0.4	-5.4	+	1.6	10.4	i	0.3
CCOC(=O)c1cc2c(c(-c3ccccc3)n1)[C@@H](CCO)N(S(=O)(=O)C(C)(C)C)C2	-0.7	0.3	i	-2.4	-7.0	i	0.6
COc1cccc(/C=N/NC(=O)c2cc(-c3cccn3C)n[nH]2)c1O	6.9	4.6	i	1.9	-1.7	i	0.0
Cc1cccc(C)c1NC(=O)Nc1cccs1	1.5	3.8	i	1.3	-4.7	i	0.0
CCC(C)[C@H]1CNC(=O)C(=O)N1CCc1cccc2ccccc12 (some centres undefined)	.	1.9	i	-0.1	-2.1	.	.
Cn1nccc1C(=O)Nc1sc2c(c1C(N)=O)CCCC2	-0.9	2.5	i	-1.2	-2.8	i	0.0
CCC(C)Sc1ccc([C@@H]2[C@@H]3C(=O)N(CC)C(=O)[C@@H]3[C@]3(C(=O)OC)CCCCN23)cc1 (some centres undefined)	-3.1	-0.8	i	-0.5	25.0	.	.
COc1ccccc1CN(Cc1nc2ccccc2c(=O)[nH]1)C(=O)Nc1ccc(C)cc1	-8.5	-2.4	i	0.8	11.2	+	0.0
Cc1ccnc(NC(=O)c2ccc([N+](=O)[O-])o2)c1	-1.3	0.6	+	-0.1	-2.3	i	0.6
O=C(NC1CCCCC1)C(c1ccco1)N(Cc1ccco1)C(=O)c1ccco1 (centres undefined)	-0.9	2.7	i	-0.2	-0.9	i	0.2
CC(Oc1cccc(Cl)c1)C(=O)Nc1nc(-c2ccccn2)cs1 (centres undefined)	-6.4	4.3	+	-0.8	7.0	i	4.5
O=[N+]([O-])c1cccc(/C(=N/N=C/c2ccccc2Br)C23CN4CN(CN(C4)C2)C3)c1	-0.8	-3.9	+	-1.5	-26.1	i	0.0
COc1ccc(Cn2nnnc2CN2CCc3ccccc32)cc1	-7.1	16.7	+	0.0	3.6	i	3.2
COc1ccc(S(=O)(=O)Nc2cccc(-c3ccc4nncn4n3)c2)cc1	-1.6	3.9	i	-2.6	30.1	i	0.0
Cc1nn(C(=O)c2ccc([N+](=O)[O-])cc2)c(C)c1Br	-0.1	-0.5	+	2.2	10.9	i	0.0
Cc1ccccc1N(CC(=O)NCCSCc1ccco1)S(C)(=O)=O	2.1	3.3	+	1.0	-3.4	i	0.6
CC1C(=O)N2CCCc3cc(NC(=O)C4CC4)cc1c32 (centres undefined)	1.4	-0.8	i	-0.5	-8.4	.	.
COc1ccc(-n2c(SC(C)C(=O)Nc3ncc(Cl)cc3Cl)nc3ccccc32)cc1 (centres undefined)	0.8	-0.7	+	1.5	25.4	i	0.0
SMILES	GRIN3A LBD mod	rCAG RNA binder	Myeloid diff MLP	MPTP inh	FAS-TE inh	Myeloid diff CP1	GFP autofluor
Cc1ccc(C(=O)Nc2cccc(C(F)(F)F)c2)cc1NC(=O)c1csc(-c2ccncc2)n1	5.3	.	?	-1.3	9.7	.	.
COC(=O)[C@]12C[C@H](CC(=O)NCc3cccs3)C(=O)N(Cc3ccc(Cl)cc3Cl)C1=C[C@H](C(C)C)O[C@@H]2C1CC1	.	3.6	.	.	.	.	.
Cc1cc(Nc2ccc(C(=O)O)cc2)nc(N)n1	0.4	-4.5	i	-0.5	-4.8	.	.
CCCn1nnc(NC(=O)c2cc(Br)ccc2OC)n1	-0.1	-3.4	i	1.2	-1.8	i	0.0
Cc1cc(C(=O)COc2ccc(F)cc2Br)c(C)n1C1CC1	4.0	0.3	i	-1.2	18.3	i	1.5
CC(C)C[C@@H](CNCC(=O)[C@H](Cc1ccccc1)NC(=O)c1[nH]cnc1C(=O)N[C@H](CN)CC(C)C)NC(=O)c1nc[nH]c1C(=O)N[C@@H](CC(=O)O)C(=O)O	0.2	19.3	i	-0.2	-6.7	.	.
CCN1/C(=C/c2cc[n+](CCCS(=O)(=O)[O-])c3ccccc23)Sc2ccccc21	1.3	-9.5	+	0.8	-11.2	i	14.2*
COc1ccc(OC)c(S(=O)(=O)N2CCC(C(=O)NCc3ccccc3)CC2)c1	-1.2	-4.7	i	-0.3	-6.6	i	2.3
COc1cc(-c2coc3c(C(=O)NCc4ccc(N(C)C)cc4)cccc23)ccc1O	.	13.9	i	0.4	17.6	.	.
COc1ccc(/C=N/c2c(-c3ccc(OC)cc3)nc3n2CCS3)cc1	-31.7	7.2	i	0.6	21.2	.	.
N#CC1=C(N)N2C(=C(C#N)C13CCN(Cc1ccccc1)CC3)Nc1ccccc12	-1.3	-0.2	i	-1.5	-2.7	.	.
COCCN(C(=O)CSc1n[nH]c(-c2ccc(OC)cc2)n1)c1c(N)n(Cc2ccccc2)c(=O)[nH]c1=O	-1.2	0.0	+	-0.6	-7.9	i	0.0
CC1CC(C)CN(c2ncc3c(n2)CC(c2ccc(Cl)cc2)CC3=O)C1 (centres undefined)	-2.2	0.9	i	8.7	30.0	i	0.2
O=C(C=Cc1ccccc1Cl)c1ccccc1	-37.2	0.5	i	-1.5	-0.5	.	.
C/C(N)=C(/C#N)C(=O)COC(=O)c1cc(C)n(-c2ccc(F)cc2)c1C	6.8	1.2	+	-1.0	22.9	+	0.0
COCC(C)n1c(SCC(=O)Nc2sccc2C(N)=O)nc2ccccc2c1=O (centres undefined)	-1.6	7.2	i	-0.1	-2.0	.	.
COc1ccc([C@H]2OC(=O)C[C@H]2C(=O)N2CCCCC2)cc1OC	.	-0.9	.	.	.	.	.
